Screens from PubChem BioAssay.
This is a sample that favours compounds with a hit; in the whole collection about 22% have one here.
E-sel TNF inh = E-selectin induction blockers in HUVEC – imaging, immunofluorescence, high content, primary screen. actives 0.71% (n = 120,000). HUVEC TNFa-induced E-selectin immunofluorescence. inhibition, % at 2 µM;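 active = inhibition above the batch mean plus 3 SD, and confirmed as a hit on visual image review, cut at about 43% in these data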;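 also: 0% = TNF-stimulated DMSO wells and 100% = unstimulated control wells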
CYP2C19 inhib = blockers of cytochrome P450 2C19 activity – biochemical, luminescence, ADME assay, primary screen; P33261; inhibition, % at 5 µM; actives 21% (n = 96,000); CYP2C19 Supersomes, luciferin-H EGE luminescence, 30 min; AID 778, 2007;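 active = CYP2C19 inhibition above a set limit at 5 µM in the primary screen, cut at about 50% in these data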;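 also: plate controls were negative control wells for no effect and 2.5 mM tranylcypromine positive control for full effect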
CYP2C19 activ = human CYP2C19 activators, primary screen, biochemical, luminescence; Cytochrome P450 2C19 (Homo sapiens), P33261; AID 1025, 2008; recombinant CYP2C19, luciferin-H EGE luminescence; hits give high values; 0 = fully inhibited enzyme, 1 = untreated enzyme; activation factor at 5 µM; 96,000 tested, under 10 active;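 active = activation factor of at least 2 at 5 µM in the primary screen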;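 also: 0 = wells with 2.5 mM tranylcypromine and 1 = vehicle-only wells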
F-actin modifier = modifiers of F-actin cytoskeleton organization, primary screen, imaging, HUVEC, phalloidin staining, high-content imaging. HUVEC TNFa F-actin phalloidin imaging. actives 0.18% (n = 91,000). inhibition, % at 2 µM;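 active = inhibition above the batch mean plus 3 SD and confirmed as a hit by visual image inspection, cut at about 30% in these data, passing the limit was not always enough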
CYP2C9 activ = human CYP2C9 activators, primary screen, biochemical, luminescence | Cytochrome P450 2C9 (Homo sapiens), P11712 | recombinant CYP2C9, luciferin-H conversion; hits give high values; factor 1 = untreated enzyme, 0 = blocked | activation factor at 5 µM | actives 1.4% (n = 96,000);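 active = activation factor of 2 or more for CYP2C9 at a 5 µM dose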;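 also: 0 = sulfaphenazole-blocked wells and 1 = vehicle-only wells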
Target sequence (P11712 whole entry, looked up): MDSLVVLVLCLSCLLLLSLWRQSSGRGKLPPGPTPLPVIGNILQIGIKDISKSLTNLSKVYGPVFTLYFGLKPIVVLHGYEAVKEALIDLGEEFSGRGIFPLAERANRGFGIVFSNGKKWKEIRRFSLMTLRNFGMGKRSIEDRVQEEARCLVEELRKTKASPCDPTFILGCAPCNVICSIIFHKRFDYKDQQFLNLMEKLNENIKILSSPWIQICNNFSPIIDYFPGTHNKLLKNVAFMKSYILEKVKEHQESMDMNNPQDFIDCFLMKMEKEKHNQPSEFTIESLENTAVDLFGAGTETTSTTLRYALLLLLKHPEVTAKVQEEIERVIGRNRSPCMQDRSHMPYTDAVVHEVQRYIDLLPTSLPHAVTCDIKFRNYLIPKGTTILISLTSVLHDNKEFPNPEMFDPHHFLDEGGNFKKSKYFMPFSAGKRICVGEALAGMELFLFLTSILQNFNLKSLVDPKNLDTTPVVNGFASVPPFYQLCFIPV
CYP2C9 inh = blockers of cytochrome P450 2C9 activity – biochemical, luminescence, ADME assay, primary screen; P11712; CYP2C9 Supersomes, luciferin-H conversion; inhibition, % at 5 µM; actives 20% (n = 96,000);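 active = blocking of liver enzyme CYP2C9 beyond about 50% at 5 µM, limit read from the data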
An asterisk follows results filed as active; · = no result given.

SMILES	E-sel TNF inh	CYP2C19 inhib	CYP2C19 activ	F-actin modifier	CYP2C9 activ	CYP2C9 inh
COc1ccc(-c2onc(C)c2-c2ccc(C(=O)OC(C)C)o2)c(O)c1	-5	98*	0	10	0	98*
O=C(NC12CC3CC(CC(C3)C1)C2)C1CC(=O)N(c2ccc(Br)cc2)C1 (stereo not drawn)	18	-3	1	2	0.8	19
COc1ccc(N=C2SCC(=O)N2c2ccc(OC)cc2)cc1	87*	21	0.8	-7	1	-3
O=C(NCc1cccnc1)Nc1cccc(NC(=O)NCc2cccnc2)c1	-27	6	0.9	·	0.9	14
CC(=O)N1CCN(C(=O)CNc2cc(C(F)(F)F)ccc2OCC(F)(F)F)CC1	16	-2	1	-13	1	3
C[C@H](N)c1nnc(SCc2c(Cl)cccc2Cl)o1	-5	99*	0	-10	0.4	58*
CC(=O)Nc1cccc(OCC(=O)Nc2ccccc2)c1	6	34	0.7	-6	1.3	-26
C1CCN(Cc2nnnn2C2CCCC2)CC1	-12	·	·	14	·	·
C/C(Cl)=C/Cn1c(SCc2ccc(Cl)cc2)nc2c1c(=O)[nH]c(=O)n2C	-5	26	0.7	·	0.6	36
O=C(c1ccccc1)N1CCCc2ccccc21	-14	·	·	19	·	·
CC(=O)c1c(COC(=O)c2ccccc2)nc2ccccc2[n+]1[O-]	11	73*	0.3	15	0.7	33
Clc1ccc(CSc2nnc([C@@H]3CCCN3)o2)cc1Cl	·	100*	0	-5	0.6	35
c1ccc(Cn2c(SCc3nc4ccccc4s3)nnc2-c2ccco2)cc1	-7	88*	0.1	-15	0.2	83*
O=C(CSc1ccc2c(c1)OCCO2)Nc1cccnc1	-14	·	·	·	·	·
Cc1ccc(NC(=S)NC2CC3CCC(C2)N3Cc2ccco2)c(C)c1 (stereo not drawn)	23	2	1	-4	1	-1
Cc1cc(NC(=O)CSc2nnc(C(C)N(C)C)n2-c2ccc(F)cc2)no1 (stereo not drawn)	-22	·	·	·	·	·
COc1ccc(C(=O)Cn2nnc(-c3ccccc3-n3cnnn3)n2)cc1	-5	32	0.7	0	1.1	-14
Cc1cccc(C2CC(c3ccccc3)Nc3ncnn32)c1 (stereo not drawn)	·	98*	0	-2	0.4	61*
O=C(Nc1nc(-c2ccccc2)cs1)C1CCCO1 (stereo not drawn)	-24	62*	0.4	4	0.5	54*
CC(NC(=S)Nc1ccc(Cl)cc1Cl)C(c1cccs1)N1CCCC1 (stereo not drawn)	2	·	·	·	·	·
CCN(CC)C(=O)CSc1nc2ccccc2c(=O)[nH]1	10	-4	1	-7	0.9	13
Cc1onc(-c2c(F)cccc2Cl)c1C(=O)Nc1nnc(C2CC2)s1	-14	62*	0.4	7	0.4	63*
COc1ccc(C(=O)/C=C/c2ccccc2C(F)(F)F)cc1	-3	15	0.9	19	1.9	-90
CCOc1ccc(-c2n[nH]c(C)c2-c2ccccc2OC)c(O)c1	·	47	0.5	-7	0.8	20
O=c1n(-c2ccccc2)c(=O)n2n1CCC2	·	2	1	-32	1	4
SMILES	E-sel TNF inh	CYP2C19 inhib	CYP2C19 activ	F-actin modifier	CYP2C9 activ	CYP2C9 inh
CCCCCc1nnc(N)s1	·	4	1	-4	1.1	-8
CC1CCCC(C)N1C(=O)COC(=O)c1ccc2c(c1)OCO2 (stereo not drawn)	-68	35	0.7	36	0.7	30
COc1ccc(Cc2nc(-c3cccc(C)c3)no2)cc1	8	-3	1	-13	1	-5
N#Cc1nc(-c2cccc3ccccc23)oc1NCCN1CCOCC1	0	28	0.7	18	0.8	22
COc1ccc(-c2nnc3n2N=C(c2cccc(Br)c2)CS3)cc1OC	-5	36	0.6	·	0.6	44
COc1ccc(C(=O)c2coc3ccc(O)c(CN(C)C)c23)cc1	6	25	0.7	6	0.9	6
COc1cc(C2C(C(=O)c3ccc(C)o3)=C(O)C(=O)N2c2cc(C)on2)cc(Br)c1O (stereo not drawn)	-16	-4	1	-17	0.3	66*
O=C(CS(=O)(=O)Cc1ccccc1)Nc1ccc2c(c1)OCO2	-2	·	·	·	·	·
C=CCN(c1ccc(Cl)cc1)S(=O)(=O)c1cccc(C(=O)O)c1	0	·	·	·	·	·
N/C(=N\OC(=O)CC1CCCCC1)c1cccc([N+](=O)[O-])c1	-5	·	·	·	·	·
Cc1c(C(=O)Nc2ccncc2)sc2nc(-c3ccccc3)cn12	-8	47	0.5	·	0.2	79*
Cc1nn(C(=O)c2cccnc2)c(C)c1Sc1ccc(Br)cc1	-27	70*	0.3	4	0.7	29
O=C1CCC(C(=O)OCC(=O)c2c[nH]c3ccccc23)=NN1	4	·	·	·	·	·
O=C(COc1ccc(Cl)cc1Cl)NC1CCSC1=O (stereo not drawn)	-25	96*	0	11	0.4	60*
CCc1ncc(C(O)c2cccc3ccccc23)n1C (stereo not drawn)	-4	3	1	45	1	2
CCOC(=O)c1c(NC(=O)CSc2nnc(-c3ccncc3)n2Cc2ccco2)sc(C)c1C	·	84*	0.2	-19	0.1	87*
Cc1cccc(C)c1NC(=O)CSc1nnc(Cn2nnc(-c3ccccc3)n2)n1-c1ccccc1	-4	74*	0.3	-30	0.1	92*
CCn1c(SCC(=O)N2CCOCC2)nc2c(c1=O)SC(C)C2 (stereo not drawn)	6	·	·	-23	·	·
CCn1c(SCC(=O)c2ccc3c(c2)OCCO3)nnc1C(C)C	·	94*	0.1	14	0.9	11
CCOC(=O)c1[nH]c2ccc(F)cc2c1NC(=O)CN1CCc2cc(OC)c(OC)cc2C1	-6	68*	0.3	-10	0.2	81*
Cn1cccc1Cc1nnc(SCC(=O)NCc2ccco2)n1-c1ccc(F)cc1	·	75*	0.2	1	0.9	8
O=C(Nc1ccccc1C(=O)N1CCCC1)C1CCN(c2ncccn2)CC1	38	-9	1.1	·	1	-2
O=C1CC(O)(c2ccccc2)C(c2ccccc2)=C1c1ccccc1 (stereo not drawn)	17	·	·	9	·	·
COc1ccc(C(=O)Nn2c(SCC(=O)N3CCC(C)CC3)nc3ccccc3c2=O)cc1	17	39	0.6	-10	0.1	86*
O=C(/C=C/Nc1ccc(F)cc1)c1ccco1	-41	3	1	-6	1	3
COc1ccc(-n2nc(C(=O)NCC(=O)NCC3CCCO3)c3ccccc3c2=O)c(OC)c1 (stereo not drawn)	·	-6	1.1	-10	0.6	37
